Test results reported in the OligoGym collection.

These sequences were tested against NCAPG2 (assay: pooled miR-30 sensor sort-seq; sequence = guide strand). Conditions: shRNA.
Further: reference of the scale not given here.

Sequence | sensor-assay potency score (higher = more potent)
TAGAACTCTGTAGTTTTCGTTC | -0.463
TTAGTCTCCAGACTCCTCCTTA | 0.238
TTTACCTGCATTAATAACCAGG | -0.888
TTCCATATTGTCTTCACCCTGG | -0.0247
